Assay outcomes deposited in PubChem by National Center for Advancing Translational Sciences (NCATS).
Sampled rows, rich in hits. Any-hit rate of the full collection: about 19%.
Cycloheximide cs: counter-screen for Shiga toxin inhibitors: cycloheximide protein synthesis inhibition | cell reporter, cycloheximide protein synthesis inhibition counterscreen | max response, % | actives 12% (n = 300,000); in the data active = max response mostly above about 13%, no sharp cut-off; inactive = mostly below about 14%; also: read at 38.3 µM for the half of the compounds with a filed dose; 0% is about no effect
AMA1 RON2 block: disrupts binding of P. falciparum AMA1 to RON2; AlphaScreen AMA1-biotinylated RON2 peptide binding; Potency, µM (highest dose often 58.2 µM), for inactives: at the top dose activity change, negative = inhibition, most hits filed as inhibitors; actives 0.2% (n = 360,000); AID 720542;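 also: potency is read from the fitted curve at half-maximal effect; 0% = vehicle wells and -100% = peptide control; nearly all actives have a fitted effect of over 45% in size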
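AMA1 (3D7) with his tag at 25 nM final met compounds first, then biotinylated RON2 peptide at 25 nM; detection used donor plus acceptor beads, 10 µg/mL apiece, read by AlphaScreen after 30 min at room temperature.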
Pf growth 48h: P. falciparum growth inhibition at 48 hours (one generation) | P. falciparum luciferase growth in erythrocytes, 48 h | Potency, µM (titrated, usually from 28.7 µM), inactives show at the top dose activity change, negative = inhibition, hits mostly inhibitors | actives 5.9% (n = 310,000); also: potency is read from the fitted curve at half-maximal effect; % is scaled to controls: 0 for no effect and ±100 for the full control effect
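Here the parasites carry a stable luciferase gene and grow inside erythrocytes in Albumax-based RPMI medium with compound for one erythrocytic cycle. Activity is scored as loss of luminescent signal.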
Pf growth 96h: P. falciparum growth inhibition at 96 hour, primary screen for plastid delayed-death inhibitors. P. falciparum luciferase reporter growth, 96 h. Potency, µM (series often up to 28.7 µM), inactives show at the top dose activity change, negative = inhibition, hits mostly inhibitors. actives 6.9% (n = 320,000). AID 504834; also: potency is read from the fitted curve at half-maximal effect; % is scaled to controls: 0 for no effect and ±100 for the full control effect
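Cell-based qHTS: luciferase-tagged P. falciparum in erythrocytes (2% hematocrit, 0.05% parasitemia final) incubated with compounds for 96 hours, 37 C, 5% CO2; luciferase detection reagent then added and luminescence measured.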
Shiga inhibitor: inhibitors of Shiga toxin in Vero cells. inhibition, % at 38.7 µM. actives 9.2% (n = 290,000). Vero cells, Shiga toxin protein synthesis inhibition reporter; in the data active = inhibition mostly above about 28%, no sharp cut-off; inactive = mostly below about 43%; also: 0% is about no effect
SARS PLpro yeast: SARS-CoV PLP inhibition in yeast. S. cerevisiae expressing SARS-CoV PLpro, growth rescue. Potency, µM (highest dose often 32.9 µM), without a hit: at the highest dose activity, positive = growth rescue, actives largely listed as activators. actives 0.19% (n = 330,000); calls by dose curve; also: potency is read from the fitted curve at half-maximal effect; 0% is about no effect; nearly all actives have a fitted effect of over 55% in size
Active calls of the source: *; i = inactive; ? = inconclusive; . = no result shown; [ ] = remark or other dose. Unless noted, calls follow the shape of the dose curve; as a rule, active = well fitted curve in the direction sought with a large enough effect; inconclusive = small, poorly fitted or top-dose-only effect, or another doubt; inactive = no such curve, though single readings can be large; an effect the other way counts as inactive or inconclusive.

SMILES	Cycloheximide cs	AMA1 RON2 block	Pf growth 48h	Pf growth 96h	Shiga inhibitor	SARS PLpro yeast
COc1cc(C(=O)Nc2ccc3c(c2)OCCO3)ccc1OC(F)F	33*	8%	14%	?	66*	-2%
COCCCNC(=O)c1ccc2nc(Cc3ccc(OC)cc3)oc2c1	32*	10%	5%	-1%	111	-1%
CCCCCC(=O)O[C@]1(C(C)=O)CC[C@H]2[C@@H]3CCC4=CC(=O)CC[C@]4(C)[C@H]3CC[C@@]21C	-2	-7%	1µM*	0.83µM*	14	-11%
COCCN(C(=O)CSc1nc2ccccc2c(=O)n1CC(C)C)c1c(N)n(Cc2ccccc2)c(=O)[nH]c1=O	-4	6%	10µM*	-51%	17	-1%
Cc1cc(C)nc(Nc2nc3ccccc3s2)n1	39*	6%	155%	1.7µM*	59*	-7%
CC(=O)c1cccc(NC(=O)c2cc3nc(C)cc(C)n3n2)c1	27*	-6%	148%	.	53*	-4%
CCOC(=O)CCCc1sc(N)nc1-c1[nH]c(=O)[nH]c1C	-1	1.5µM*	23%	-23%[5.75 µM]	7	8%
O=C(c1nnsc1S(=O)(=O)c1ccc(Cl)cc1)N1CCOCC1	28*	7%	-54%	?	45*	-11%
O=C(NNC(=O)c1ccccc1[N+](=O)[O-])Nc1ccc(Cl)cc1	14	102%	16%	0%	35	1%
O=c1cccccc1NCc1ccccc1	26*	0%	.	1%	6	15%
CN(c1ccc(C(=O)O)cc1)S(=O)(=O)c1ccccc1	1	2%	27%	9.3µM*	-1	2%
Cc1ccc(N(CC(=O)NC2CCCCC2C)S(=O)(=O)c2c(C)noc2C)cc1 (stereo not drawn)	1	14%	?	9.3µM*	-6	3%
CN(C)c1nc(-c2ccccc2)ns1	33*	8%	36%	29%	130*	-4%
CCCNS(=O)(=O)c1cc(Cl)ccc1OC	4	7%	13%	52%	26	0%
CCOC(=O)[C@]12CCC=C1N(Cc1ccco1)C(=O)[C@H](CC(=O)NCc1ccccc1)C2	.	2%	.	.	.	.
COc1cccc(C(=O)Nc2ccc(Cl)c(C(F)(F)F)c2)c1	51*	4%	-18%	?	88*	-36%
Oc1ccc(N=Nc2n[nH]c(-c3ccc(Cl)cc3)n2)cc1	23*	86%	11%	?	82*	-16%
C/C(=N\NC(=O)CSc1nc2ccccc2s1)c1ccco1	17*	52%	45%	21%	48*	6%
CCn1c(C)nc2cc(C(=O)NN=Cc3ccccc3OC(F)F)ccc21	.	9%	.	.	.	-9%
CCOc1ccc(Nc2cc(C)nc(-n3nc(C)cc3C)n2)cc1	-3	-15%	1.9µM*	?	31	-19%
CCOC(=O)CSc1nc2cc(C(=O)OC)ccc2c(=O)n1CCN1CCOCC1	1	2%	48%	?	-1	-1%
CCOc1ncccc1C(=O)N(C)CC(=O)Nc1ccccc1SC	-2	-6%	4%	i	-6	21%
COc1cccc(NC(=O)CN(C)C(=O)c2ccc(OCC3CCCO3)cc2)c1 (stereo not drawn)	.	-16%	-10%	16%	.	1%
CCOC(=O)C1=C(C)NC(=S)NC1c1ccc(OCC(=O)N2CCCCCC2)c(OC)c1 (stereo not drawn)	1	8%	0%	?	-10	-2%
CCCCC1=CC2=CC(=O)C(C)(OC(=O)CC)C(=O)C2=CN1C1CCCC1 (stereo not drawn)	-7	-2%	?	?	-9	2%
SMILES	Cycloheximide cs	AMA1 RON2 block	Pf growth 48h	Pf growth 96h	Shiga inhibitor	SARS PLpro yeast
O=S(=O)(c1cccc(-c2csc(-c3cccnc3)n2)c1)N1CCOCC1	2	0%	?	?	22	-3%
Cc1ccccc1NC(=O)NCCCN1CCN(c2ccccc2)CC1	1	-13%	.	2.3µM*	-15	-10%
Cc1ccc(CNCc2ccccc2Cl)cc1	16*	9%	.	51%	22	-9%
Cc1cccc(OC(C)C(=O)Nc2ccc3c(c2)OCCO3)c1 (stereo not drawn)	.	-7%	.	.	.	.
CCN1CCN(CCNC(=O)c2ccc3c(c2)N(Cc2ccc(F)cc2)C(=O)/C(=C/c2ccccc2)S3)CC1	-12	?	6.6µM*	3%	-30	-6%
CC(C)c1ccc(NC(=O)[C@@H](C)NC(=O)[C@@H]2Cc3ccccc3CN2)cc1	10	8%	2%	8%	12	?
COc1cc(OC)cc(C(=O)NCc2ccc3c(c2)cc(C)n3C)c1	-7	?	-17%	9.3µM*	16	-1%
COCCNC(=S)N1CCC(NC(=O)c2ccco2)CC1	-5	0%	19%	83%	-4	0%
O=C1CC(=O)Nc2cc(S(=O)(=O)N3CCN(c4ccc([N+](=O)[O-])cc4)CC3)ccc2N1	12	-15%	12%	-21%	-3	-2%
CCOc1ccc(C2CC(c3ccc(OC)c(OC)c3)n3nc(N)nc3N2)cc1 (stereo not drawn)	1	-1%	10%	-18%	12	?
COc1ccc2c(c1)CCc1c(C(=O)NCCCn3ccnc3)noc1-2	2	-1%	?	91%	10	3%
Cc1cc(NC(=O)COc2ccc3ccccc3c2)no1	31*	-2%	11%	?	27	2%
COc1cc(CNCCO)cc(Cl)c1OCc1ccccc1Cl	0	2%	?	-8%	-4	-1%
COCC1CCN(C(=O)CCc2nnc(C3(c4ccc(Cl)cc4)CCC3)o2)CC1	15*	-17%	?	0%	33	3%
Cc1cc(C(=O)Nc2nc3c(s2)CCCC3)cs1	40*	12%	-38%	-14%	107*	3%
CC(C)C(=O)NC(c1ccco1)c1ccc2cccnc2c1O (stereo not drawn)	1	20µM*	2.1µM*	28%	36	?
Cc1ccc(NC(=O)c2ccncc2)cc1[N+](=O)[O-]	19*	1%	16%	-71%	16	-2%
COc1ccc(O)c(C(=O)c2cnc3onc(C)c3c2)c1	21*	1%	?	9.3µM*	17	-1%
CCOC(=O)c1cnc2ccc(Cl)cc2c1NCCN(C)C	26*	4%	?	4.7µM*	35	-20%
Nc1nc(CSc2nc3ccccc3[nH]2)cs1	25*	3%	118%	25%	47*	-12%
CCOC(=O)N1CCC(N2Cc3cccc(C(=O)Nc4ccc(F)cc4)c3C2=O)CC1	7	-2%	3.3µM*	-13%	13	8%
O=C1c2ccccc2S(=O)(=O)c2cc(C(=O)N3CCC(N4CCCC4)CC3)ccc21	.	-2%	.	.	.	.
NC1=NC(=O)/C(=C/c2ccc(Br)cc2)S1	7	-1%	13%	2.3µM*	.	0%
O=C(NCC(=O)N1CCC(N2CCCCC2)CC1)C1CCCCC1	-2	-16%	9%	1.2µM*	-6	4%
Cc1ccc(OCc2cc(C(=O)N3CCC(Oc4cccnc4)CC3)no2)cc1C	20	-8%	5%	?	25	-13%
